Inhibition data for 21 compounds are collected here from PubChem BioAssay.

Assay [1] has as its target Nuclear receptor coactivator 3 (Homo sapiens) (UniProt Q9Y6Q9). Put plainly: SRC3 coactivator transcriptional activity inhibitors, confirmation, cell-based, luminescence, quadruplicate (AID 588792;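 active = mean inhibition over 43.08%, the solvent-only control mean plus 3 SD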;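 also: 0% = DMSO treated cells and 100% = gossypol at 36 µM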). The note with it: HEK293 GAL4-SRC3 luciferase reporter, at 3.6 µM, stronger effect = higher value.
The test system of assay [2] is transactivating tegument protein VP16 (Human herpesvirus 1), Gal4-VP16 luciferase reporter. Put plainly: VP16 transactivation inhibitors, counter-screen for SRC3 inhibitor project, cell-based, luminescence, high throughput (AID 588794). The note with it: mammalian cells, VP16-driven luciferase reporter luminescence; at 3.6 µM; stronger effect = higher value. A general note: The purpose of a counterscreen is to sort out artefacts and off-target activity.

Assay [3] can be described thus: StAR promoter reporter inhibitors, counter-screen for LRH-1 inverse agonist project, cell-based, luminescence, high throughput (AID 651611; in the data active = inhibition above about 28%). The note with it: StAR promoter luciferase reporter counterscreen, at 3.6 µM, stronger effect = higher value.
Assay [4] addresses Nuclear receptor subfamily 5 group A member 2 (Homo sapiens) (UniProt O00482). Put plainly: LRH-1 (NR5A2) inverse agonists, retest, confirmation, cell-based, luminescence (AID 651613; in the data active = inhibition above about 42%;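 also: HEK293T cells co-transfected with LRH-1 and StAR promoter luciferase reporter; 0% = vehicle wells and 100% = parental cells lacking receptor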). The note with it: cell-based LRH-1 luciferase reporter, inverse agonism; at 3.6 µM; stronger effect = higher value.
Assay [5] has as its target Steroidogenic factor 1 (Homo sapiens) (UniProt Q13285). Put plainly: SF1 (NR5A1) inverse agonists, counter-screen for LRH-1 inverse agonist project, cell-based, luminescence, high throughput (AID 651614; in the data active = inhibition above about 44%;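 also: cells cotransfected with StAR promoter reporter and SF1 expression vector; 0% = vehicle on cells with receptor and 100% = vehicle on cells lacking receptor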). The note with it: cell-based SF1 luciferase reporter, at 3.6 µM, stronger effect = higher value.
Assay [6] is described as follows: VP16 transactivation reporter inhibitors, counter-screen for LRH-1 inverse agonist project, cell-based, luminescence, high throughput (AID 651615; in the data active = inhibition above about 33%). The note with it: Gal4-VP16 luciferase reporter cells, at 3.6 µM, stronger effect = higher value.
For assay [7], the target named is Nuclear receptor coactivator 1 (Homo sapiens) (UniProt Q15788). The experiment in a line: SRC1 coactivator transcriptional activity inhibitors, confirmation, cell-based, luminescence, quadruplicate (AID 588820;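 active = mean inhibition above 46.68%, the untreated control wells mean plus 3 SD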;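 also: 0% = DMSO wells and 100% = gossypol 36 µM treated wells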). The note with it: HEK293 GAL4-SRC1 luciferase reporter, at 3.6 µM, stronger effect = higher value. Background: A reporter such as luciferase makes a cellular process visible.
Sequence of Nuclear receptor coactivator 1 (Homo sapiens) (Q15788 whole entry, looked up, the tested form may be a part): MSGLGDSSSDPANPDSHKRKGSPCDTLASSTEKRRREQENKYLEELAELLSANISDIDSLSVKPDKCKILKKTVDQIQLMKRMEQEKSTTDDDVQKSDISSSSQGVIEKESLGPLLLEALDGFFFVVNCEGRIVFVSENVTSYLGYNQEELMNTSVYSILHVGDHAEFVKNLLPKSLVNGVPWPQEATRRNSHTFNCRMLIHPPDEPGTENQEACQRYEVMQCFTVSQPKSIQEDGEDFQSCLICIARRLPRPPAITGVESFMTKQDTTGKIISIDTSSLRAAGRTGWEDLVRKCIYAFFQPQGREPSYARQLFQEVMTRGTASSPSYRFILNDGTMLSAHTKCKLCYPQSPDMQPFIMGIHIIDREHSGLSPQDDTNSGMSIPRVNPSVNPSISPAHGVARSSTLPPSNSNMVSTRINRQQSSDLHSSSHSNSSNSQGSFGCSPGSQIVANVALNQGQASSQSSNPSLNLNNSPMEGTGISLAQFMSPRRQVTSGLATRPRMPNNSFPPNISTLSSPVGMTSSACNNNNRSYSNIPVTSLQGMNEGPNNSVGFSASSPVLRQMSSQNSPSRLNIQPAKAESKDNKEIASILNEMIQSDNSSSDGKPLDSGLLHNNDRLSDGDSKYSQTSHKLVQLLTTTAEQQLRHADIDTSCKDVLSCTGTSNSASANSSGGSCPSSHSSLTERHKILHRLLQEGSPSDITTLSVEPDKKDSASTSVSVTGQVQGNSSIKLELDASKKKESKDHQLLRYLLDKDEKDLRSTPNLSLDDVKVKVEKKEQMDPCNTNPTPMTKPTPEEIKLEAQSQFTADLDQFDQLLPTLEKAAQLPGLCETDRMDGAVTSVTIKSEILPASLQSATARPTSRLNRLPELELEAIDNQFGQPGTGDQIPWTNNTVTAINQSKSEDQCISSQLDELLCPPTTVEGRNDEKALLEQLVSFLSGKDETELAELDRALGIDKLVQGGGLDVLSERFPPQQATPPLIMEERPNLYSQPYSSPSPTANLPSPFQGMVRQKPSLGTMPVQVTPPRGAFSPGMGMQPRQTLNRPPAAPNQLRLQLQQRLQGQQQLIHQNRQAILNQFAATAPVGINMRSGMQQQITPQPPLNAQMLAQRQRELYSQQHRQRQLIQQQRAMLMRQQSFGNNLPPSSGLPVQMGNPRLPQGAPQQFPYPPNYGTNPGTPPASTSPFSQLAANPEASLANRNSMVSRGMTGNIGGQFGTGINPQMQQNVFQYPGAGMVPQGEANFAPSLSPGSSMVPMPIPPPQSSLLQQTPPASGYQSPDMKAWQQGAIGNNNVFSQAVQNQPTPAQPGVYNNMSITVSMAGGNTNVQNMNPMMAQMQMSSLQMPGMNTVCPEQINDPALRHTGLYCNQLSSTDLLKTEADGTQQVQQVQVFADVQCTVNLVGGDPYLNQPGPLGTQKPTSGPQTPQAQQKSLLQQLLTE

Assay [8] is described as follows: VP16 transactivation inhibitors, counter-screen for SRC1 inhibitor project, cell-based, luminescence, high throughput (AID 588824; in the data active = inhibition above about 25%). The note with it: cell-based VP16 transactivation luciferase luminescence; at 3.6 µM; stronger effect = higher value.
The test system of assay [9] is transactivating tegument protein VP16 (Human herpesvirus 1). Put plainly: VP16 transactivation reporter inhibitors, counter-screen for SRC2 inhibitor project, cell-based, luminescence, single concentration (AID 652007; in the data active = inhibition above about 36%). The note with it: cell-based VP16 transactivation luciferase reporter, at 8.9 µM, stronger effect = higher value.
Assay [10] concerns the target Nuclear receptor coactivator 2 (Homo sapiens) (UniProt Q15596). The experiment in a line: SRC2 coactivator transcriptional activity inhibitors, confirmation, cell-based, luminescence, HEK293, triplicate (AID 652008;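 active = mean inhibition above 46.5%, the solvent-only control mean plus 3 SD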;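 also: 0% = DMSO-treated cells and 100% = Gossypol at 36 µM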). The note with it: HEK293 GAL4-SRC2 luciferase reporter, at 8.9 µM, stronger effect = higher value.
A short description of assay [11]: Gal4-VP16 luciferase reporter inhibitors, counter-screen for COUP-TFII antagonist project, cell-based, luminescence, HEK293 (AID 687007; in the data active = inhibition above about 13%). The note with it: at 8.5 µM, stronger effect = higher value.
Assay [12] has as its target COUP transcription factor 2 (Homo sapiens) (UniProt P24468). Put plainly: NR2F2 transcriptional activity inhibitors, confirmation, cell-based, luciferase reporter, HEK293, triplicate (AID 687008;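 active = mean inhibition over three repeats above a set limit taken from the earlier primary screen, cut at about 38% in these data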;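 also: 100% = cells given the luciferase reporter alone without the COUP-TF2 vector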). The note with it: HEK293 NGFI-A luciferase reporter, luminescence; at 8.5 µM; stronger effect = higher value.
The target of assay [13] is Photoreceptor-specific nuclear receptor (Homo sapiens) (UniProt Q9Y5X4). The experiment in a line: NR2E3 agonist confirmation in cells, cell-based, luminescence, CHO-S two-hybrid (AID 624378;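 active = average inhibition above a cutoff equal to the mean inhibition of all tested compounds plus one SD, cut at about 70% in these data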;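 also: 0% = DMSO in NR2E3 cells and 100% = DMSO in cells lacking NR2E3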). The note with it: CHO-S mammalian two-hybrid NR2E3-NCOR, luciferase luminescence; at 3.98 µM; stronger effect = higher value.
Sequence of Photoreceptor-specific nuclear receptor (Homo sapiens) (Q9Y5X4 whole entry, looked up, the tested form may be a part): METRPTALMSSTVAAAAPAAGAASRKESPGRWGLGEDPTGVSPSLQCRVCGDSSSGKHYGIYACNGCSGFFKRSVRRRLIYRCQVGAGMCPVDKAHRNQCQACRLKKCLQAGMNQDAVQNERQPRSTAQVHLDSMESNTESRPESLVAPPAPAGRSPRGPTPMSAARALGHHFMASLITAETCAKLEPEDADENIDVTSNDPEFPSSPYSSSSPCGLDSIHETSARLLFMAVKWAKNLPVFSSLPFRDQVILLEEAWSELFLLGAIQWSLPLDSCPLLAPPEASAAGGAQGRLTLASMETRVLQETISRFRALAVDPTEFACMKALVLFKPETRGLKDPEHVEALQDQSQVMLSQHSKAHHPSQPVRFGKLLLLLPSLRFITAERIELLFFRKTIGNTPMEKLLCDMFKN
Assay [14] in a line: GAL4-VP16 reporter modulators, confirmation, counter-screen for NR2E3 agonist project, cell-based, luminescence, CHO-S, high throughput (AID 624379;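 active = mean inhibition above a cutoff equal to the average over all tested compounds plus one standard deviation, cut at about 70% in these data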;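 also: 0% = DMSO with VP16-transfected cells and 100% = DMSO with cells lacking VP16; higher means less reporter light so more repression of VP16 activity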). The note with it: CHO-S GAL4-VP16 luciferase reporter, at 3.98 µM, stronger effect = higher value.

What is called inhibition is the change of the read-out against control, counted positive when it falls.

Molecules are shown by their SMILES. Unmarked numbers belong to inactive results. The list shows a part of the results. The source made the active and inactive calls. Rule as the data show it, unless noted: active = inhibition above about 30%; inactive = the rest.

Sequence of COUP transcription factor 2 (Homo sapiens) (P24468 whole entry, looked up): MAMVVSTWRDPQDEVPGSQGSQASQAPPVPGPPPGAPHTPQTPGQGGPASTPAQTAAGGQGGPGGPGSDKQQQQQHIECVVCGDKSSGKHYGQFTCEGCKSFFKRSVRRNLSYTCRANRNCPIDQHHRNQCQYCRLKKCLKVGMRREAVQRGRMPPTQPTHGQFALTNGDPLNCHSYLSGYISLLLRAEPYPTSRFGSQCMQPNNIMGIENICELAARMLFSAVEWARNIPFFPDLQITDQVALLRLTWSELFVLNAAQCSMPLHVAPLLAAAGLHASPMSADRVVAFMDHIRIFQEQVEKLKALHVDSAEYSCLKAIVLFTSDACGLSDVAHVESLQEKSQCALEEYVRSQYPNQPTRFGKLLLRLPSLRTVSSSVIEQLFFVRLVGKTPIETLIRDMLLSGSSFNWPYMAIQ
Sequence of Nuclear receptor subfamily 5 group A member 2 (Homo sapiens) (O00482 whole entry, looked up): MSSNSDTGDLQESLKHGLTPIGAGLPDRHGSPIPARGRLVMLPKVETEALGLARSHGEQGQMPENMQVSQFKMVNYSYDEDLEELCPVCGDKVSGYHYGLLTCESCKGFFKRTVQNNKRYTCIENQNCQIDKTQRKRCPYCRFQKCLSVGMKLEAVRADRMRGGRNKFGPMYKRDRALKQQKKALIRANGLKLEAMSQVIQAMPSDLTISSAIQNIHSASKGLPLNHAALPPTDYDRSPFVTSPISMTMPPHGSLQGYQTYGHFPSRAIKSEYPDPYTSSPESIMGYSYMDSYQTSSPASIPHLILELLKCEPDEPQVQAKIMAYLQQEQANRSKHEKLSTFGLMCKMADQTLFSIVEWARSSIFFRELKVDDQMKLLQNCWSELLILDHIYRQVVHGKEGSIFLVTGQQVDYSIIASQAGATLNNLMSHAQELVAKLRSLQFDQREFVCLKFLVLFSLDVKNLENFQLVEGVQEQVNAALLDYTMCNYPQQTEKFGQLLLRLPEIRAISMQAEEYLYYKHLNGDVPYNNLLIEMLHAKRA
Sequence of Steroidogenic factor 1 (Homo sapiens) (Q13285 whole entry, looked up, the tested form may be a part): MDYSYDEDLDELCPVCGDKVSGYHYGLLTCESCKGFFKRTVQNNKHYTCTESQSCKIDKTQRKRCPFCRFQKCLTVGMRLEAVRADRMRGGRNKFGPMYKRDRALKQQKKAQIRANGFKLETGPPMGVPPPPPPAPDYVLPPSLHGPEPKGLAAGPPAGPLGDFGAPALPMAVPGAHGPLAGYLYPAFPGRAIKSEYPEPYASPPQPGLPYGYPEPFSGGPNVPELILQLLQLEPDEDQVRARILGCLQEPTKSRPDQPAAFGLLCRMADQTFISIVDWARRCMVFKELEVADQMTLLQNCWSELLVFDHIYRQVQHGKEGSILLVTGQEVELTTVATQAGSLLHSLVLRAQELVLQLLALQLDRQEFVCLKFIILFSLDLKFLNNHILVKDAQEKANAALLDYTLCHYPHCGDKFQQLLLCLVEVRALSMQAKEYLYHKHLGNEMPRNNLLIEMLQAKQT
Sequence of Nuclear receptor coactivator 3 (Homo sapiens) (Q9Y6Q9 whole entry, looked up, the tested form may be a part): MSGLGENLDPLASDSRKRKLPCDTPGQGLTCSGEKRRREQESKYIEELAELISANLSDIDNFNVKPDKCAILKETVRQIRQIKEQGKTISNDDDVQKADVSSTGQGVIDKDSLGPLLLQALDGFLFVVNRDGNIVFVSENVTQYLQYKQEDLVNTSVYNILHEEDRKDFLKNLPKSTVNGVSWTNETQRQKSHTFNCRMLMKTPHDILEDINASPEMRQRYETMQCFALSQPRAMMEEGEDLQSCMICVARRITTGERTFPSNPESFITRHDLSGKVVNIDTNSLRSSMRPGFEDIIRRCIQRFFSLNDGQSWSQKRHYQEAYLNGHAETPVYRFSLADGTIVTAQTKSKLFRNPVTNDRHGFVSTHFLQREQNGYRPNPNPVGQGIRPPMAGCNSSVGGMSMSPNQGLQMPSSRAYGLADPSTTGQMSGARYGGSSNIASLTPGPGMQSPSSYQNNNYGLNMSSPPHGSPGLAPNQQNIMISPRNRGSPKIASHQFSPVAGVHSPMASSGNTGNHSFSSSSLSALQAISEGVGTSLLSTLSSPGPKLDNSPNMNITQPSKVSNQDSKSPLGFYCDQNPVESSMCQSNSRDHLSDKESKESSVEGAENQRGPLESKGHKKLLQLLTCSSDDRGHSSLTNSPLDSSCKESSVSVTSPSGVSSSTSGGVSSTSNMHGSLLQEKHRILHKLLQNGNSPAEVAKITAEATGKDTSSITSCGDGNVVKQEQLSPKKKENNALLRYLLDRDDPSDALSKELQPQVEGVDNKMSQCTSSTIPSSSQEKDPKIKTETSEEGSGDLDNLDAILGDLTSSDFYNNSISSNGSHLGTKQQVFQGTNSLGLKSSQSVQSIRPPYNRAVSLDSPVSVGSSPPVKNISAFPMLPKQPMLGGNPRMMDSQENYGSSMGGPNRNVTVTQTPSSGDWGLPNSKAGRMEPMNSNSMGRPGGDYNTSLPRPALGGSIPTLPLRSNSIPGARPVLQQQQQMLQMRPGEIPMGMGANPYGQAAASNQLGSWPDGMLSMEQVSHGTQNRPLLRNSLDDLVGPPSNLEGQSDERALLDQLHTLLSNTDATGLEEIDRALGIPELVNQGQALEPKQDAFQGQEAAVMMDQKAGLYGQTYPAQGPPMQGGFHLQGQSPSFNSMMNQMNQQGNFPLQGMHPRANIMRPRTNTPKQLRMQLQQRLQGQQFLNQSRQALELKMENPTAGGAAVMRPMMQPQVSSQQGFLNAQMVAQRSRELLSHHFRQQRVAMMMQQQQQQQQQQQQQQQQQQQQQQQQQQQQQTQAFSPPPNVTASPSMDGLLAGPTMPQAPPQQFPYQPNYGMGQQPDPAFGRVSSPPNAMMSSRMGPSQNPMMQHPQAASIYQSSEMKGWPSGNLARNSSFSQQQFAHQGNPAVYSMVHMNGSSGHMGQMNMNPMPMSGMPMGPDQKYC

With `Cc1ncc(CO)c(/C=N/NC(=O)c2cc3c(s2)CCCC3)c1O`, the inhibition was 40.9% in assay [1]; 27.7% in [2]; 76.8% (active) in [3]; 94.7% (active) in assay [4]; 77.2% (active) in assay [5]; 82.6% (active) in assay [6].
As for `CCOc1cc(/C=C2\CCC/C(=C\c3cc(Cl)c(O)c(OCC)c3)C2=O)cc(Cl)c1O`, the inhibition in assay [1] is 43.9% (active); in assay [2], 21.8%; in assay [3], 11.2%; in [4], 47.7% (active); in assay [5], 61.1% (active); in assay [6], 46.4% (active).
As for `Cc1ccc(S(=O)(=O)Nc2cc(Cl)c(O)c3ncccc23)cc1`, the inhibition in [1] was 28.2%; in [2], 24.5%; in assay [3] it was 48.1% (active); in assay [4] it was 72.1% (active); in assay [5] it was 62.2% (active); in [6], 62% (active).
`CCCCCc1ccc(OCCCC[n+]2ccccc2)c(CCCCC)c1`: the inhibition was 20.9% in assay [1]; 20.9% in [2]; 3.96% in assay [3]; 41.8% (active) in assay [4]; 37.9% in [5]; 42.3% (active) in assay [6].
Regarding `Cc1ccc(C(=O)Nc2sc3c(c2C(=O)O)CCCC3)o1`, the inhibition in [1] is 17.1%; in [2] it was 40% (active); in assay [3], 32.5% (active); in [4], 75.9% (active); in [5], 78.6% (active); in assay [6], 61.7% (active).
In the case of `CCOC(=O)C(=CNc1ccc(NC2=NCC(C)S2)cc1)C(=O)OCC` (centres undefined), the inhibition in [1] is 60.3% (active); in assay [2] it was 24.9%; in assay [3], -39.4%; in [4], 69.1% (active); in assay [5], 70.9% (active); in [6] it was 36.8% (active).
Turning to `CCN(C(C)=O)c1cnc(C=NNC(N)=S)c2ccccc12`, the inhibition in assay [1] was 39.5%; in [2] it was 29.1%; in assay [3] it was 78.7% (active); in assay [4] it was 75.7% (active); in assay [5] it was 69.5% (active); in assay [6], 69.3% (active).
With `COC1C(=O)CCC2(CO2)C1(O)C1(C)OC1CC=C(C)C` (centres undefined), the inhibition was 39.3% in assay [1]; 40.8% (active) in [2]; 33.8% (active) in assay [3]; 43% (active) in [4]; 39.6% in assay [5]; 42% (active) in assay [6].
Regarding `CCc1ccc(N(CC)c2ncnc3nc[nH]c23)cc1`, the inhibition in [1] was 50.1% (active); in [2], 33% (active); in [7], 56.7% (active); in assay [8], 36.9% (active); in assay [9], 4.69%; in assay [10], 50.7% (active). Also, the inhibition in assay [11] is -1.24%; in assay [12], 17.4%.
Regarding `CCN1/C(=C\c2ccc3cc(C)ccc3[n+]2CC)Sc2cc(C)c(C)cc21`, the inhibition is 34.9% in [1]; 57.5% (active) in assay [2]; 32.8% (active) in assay [3]; 82.5% (active) in assay [4]; 72.8% (active) in assay [5]; 65.6% (active) in [6].
As for `CC1(C)CC[C@]2(C(=O)n3ccnc3)CC[C@]3(C)[C@H](C(=O)C=C4[C@@]5(C)C=C(C#N)C(=O)C(C)(C)[C@@H]5CC[C@]43C)[C@@H]2C1`, the inhibition in [1] was 93.8% (active); in assay [2] it was 82% (active); in assay [8], 93.8% (active).
With `CC(=NNC(=S)N1CCCC1)c1ccccn1`, the inhibition is 54.1% (active) in [1], 64.5% (active) in assay [2] and 66.4% (active) in [8].
Turning to `CCOC(=O)C1=Nc2ccccc2C1=[N+]=[N-]`, the inhibition was 35.7% in assay [1]; 46% (active) in [2]; 14.1% in [3]; 53.3% (active) in assay [4]; 45.2% (active) in assay [5]; 53.2% (active) in [6].
For `CCOc1ccc(OCc2ccc(C(=O)NN=Cc3ccc[nH]3)cc2)cc1`, the inhibition is 38.9% in assay [1]; 78.4% (active) in [2]; 76.2% (active) in assay [3]; 104% (active) in assay [4]; 90.6% (active) in assay [5]; 87.1% (active) in assay [6].
As to `CC(C)(C)c1ccc(C2CC2C(=O)N/N=C\c2ccc[nH]2)cc1` (centres undefined), the inhibition in assay [1] was 39.8%; in assay [2], 81.5% (active); in [3], 80.9% (active); in assay [4], 105% (active); in assay [5], 92% (active); in assay [6], 87.4% (active).
For `O=c1oc2ccccc2cc1-c1cn(-c2ccccc2)c(=S)[nH]1`, the inhibition in [1] was 11%; in [2], 23.1%; in assay [7], -68.1%; in [8], -22.7%; in [11], 46.9% (active); in [12], 60.8% (active).
On to `COc1cc(C)c(Br)cc1S(=O)(=O)NCc1ccncc1`, for which the inhibition in assay [1] was 9.21%; in assay [2], 30.9% (active); in [3], 14.3%; in [4], 49% (active); in assay [5] it was 38.5%; in assay [6] it was 38% (active).
Turning to `COc1ccc(-c2c[n+](CC(=O)OC3CC(C)CCC3C(C)C)c3n2CCC3)cc1` (centres undefined), the inhibition in [1] is 22.9%; in [2], 42.1% (active); in assay [3] it was 20.9%; in [4], 95.2% (active); in assay [5] it was 62.6% (active); in assay [6] it was 56.7% (active).
Take `CC(C)(C)Nc1nc(-c2ccccn2)nc2ccccc12`: the inhibition in assay [1] was 35%; in [2], 43.1% (active); in assay [13], 99.2% (active); in assay [14], 49.7%; in assay [3], 69.1% (active); in [4] it was 85.6% (active). The results for the inhibition in assay [5] and in assay [6] were 84.7% (active) and 63.9% (active), respectively.
Take `C=CCC1(CC=C)CCCN1C(=O)c1cc(COc2ccc(-n3cncn3)cc2)on1`: the inhibition was 5.51% in [1]; 30.2% (active) in assay [2]; 97.4% (active) in assay [13]; 86.5% (active) in [14]; -1.01% in assay [11]; 49.6% (active) in [12].
`COc1ccc(-n2c(-c3ccc(Cl)cc3)c[n+]3c2CCc2ccccc2-3)cc1`: the inhibition was 16.3% in assay [1]; 45.2% (active) in assay [2]; 30.1% (active) in assay [3]; 79.2% (active) in [4]; 69.1% (active) in [5]; 70.5% (active) in assay [6].
